Laboratory results taken from PubChem BioAssay.
For part of these data: Measured potencies and affinities stand elsewhere. Calls of active or inactive are those of the source. Unless noted, how the calls were made is not given here.

Molecular target: Calcium-dependent protein kinase 1 (Plasmodium falciparum (isolate 3D7)) (UniProt P62344)
Assay: PfCDPK1 kinase inhibitors, biochemical, TCAMS library (AID 1159585; cut-off not given, nearly all actives have IC50 up to about 0.98 µM;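 further: inhibitors leave more ATP so luminescence rises with inhibition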)
Settings: recombinant PfCDPK1, Kinase-Glo ATP depletion luminescence

Sequence of Calcium-dependent protein kinase 1 (Plasmodium falciparum (isolate 3D7)) (P62344 whole entry, looked up): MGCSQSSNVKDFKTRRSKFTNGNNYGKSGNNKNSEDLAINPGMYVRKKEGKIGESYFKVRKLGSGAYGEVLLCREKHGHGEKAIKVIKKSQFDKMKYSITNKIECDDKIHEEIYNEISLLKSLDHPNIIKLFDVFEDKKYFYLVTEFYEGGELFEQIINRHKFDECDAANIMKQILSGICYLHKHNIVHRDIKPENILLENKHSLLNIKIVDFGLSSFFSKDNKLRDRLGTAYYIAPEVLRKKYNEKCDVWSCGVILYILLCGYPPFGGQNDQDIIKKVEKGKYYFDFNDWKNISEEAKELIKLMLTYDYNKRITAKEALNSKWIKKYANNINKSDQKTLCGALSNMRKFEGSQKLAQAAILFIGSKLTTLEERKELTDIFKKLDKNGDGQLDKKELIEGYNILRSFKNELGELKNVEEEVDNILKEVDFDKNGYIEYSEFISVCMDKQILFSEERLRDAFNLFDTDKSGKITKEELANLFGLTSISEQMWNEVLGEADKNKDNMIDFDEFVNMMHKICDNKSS

outcome, inactive:
Cc1cc(NN=Cc2ccccc2)c2cc(C(F)(F)F)ccc2n1, Cc1cc(Cl)c(S(=O)(=O)NC2CCCC2)cc1OCC(=O)NC1CCCCC1, O=C(Nc1ccc2c(c1)CCC2)c1cccc(N2CCN(c3ccncc3)CC2)c1, O=C(Nc1ccc(-c2cccc(-c3nc4ccc(C(F)(F)F)cc4[nH]3)c2)cc1)c1ccncc1, COc1ccc(-c2c(-c3ccc(OCc4ccccc4)cc3O)n[nH]c2C(F)(F)F)cc1, CCCCCN1CCCN(Cc2cccc(NC(=O)c3ccc(Cl)c(Cl)c3)c2)CC1, Cc1cccc(C)c1C1CCN(C2CCC(NC(=O)/C=C/c3ccccc3)CC2)CC1 (configuration not stated)

Molecular target: Plasmodium falciparum protein kinase 6 (PK6, PF3D7_1337100) (UniProt Q8IDW1)
Assay: PfPK6 kinase inhibitors, biochemical, TCAMS library (AID 1159586)
Settings: recombinant PfPK6, Kinase-Glo ATP depletion luminescence

Sequence of Plasmodium falciparum protein kinase 6 (PK6, PF3D7_1337100) (Q8IDW1 1-305): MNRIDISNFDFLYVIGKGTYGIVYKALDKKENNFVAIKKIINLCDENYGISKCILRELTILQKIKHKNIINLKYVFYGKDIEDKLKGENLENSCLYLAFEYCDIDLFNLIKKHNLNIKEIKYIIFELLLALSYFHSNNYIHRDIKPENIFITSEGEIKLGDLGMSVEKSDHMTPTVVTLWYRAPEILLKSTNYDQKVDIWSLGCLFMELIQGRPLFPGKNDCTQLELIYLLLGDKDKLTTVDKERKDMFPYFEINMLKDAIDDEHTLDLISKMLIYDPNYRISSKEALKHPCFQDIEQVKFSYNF

outcome, inactive:
CC1(CCCCN2CCC(Oc3ccc(F)cc3F)CC2)C(=O)Nc2ccccc21 (configuration not stated), c1cc(CNC2CCCC2)cc(-c2ccc(CNc3ccc4ncccc4c3)cc2)c1, O=S(=O)(c1cc2ccccc2s1)N(CCC(O)(C(F)(F)F)C(F)(F)F)Cc1cccc(O)c1, CCC(C)CN1CCN(c2ccc(NC(=O)c3cccs3)cc2)CC1C (configuration not stated), COc1ccc(Nc2nccc(N3CCC(NC(=O)C(C)c4ccc(Cl)cc4)C3)n2)cc1 (configuration not stated), O=C(/C=C/c1ccc(Cl)c(Cl)c1)NCCCCN1CCC(c2c[nH]c3ccccc23)CC1, N#Cc1cccc(NC(=O)Nc2ccc(-c3ccc(-c4nc5ccc(C(F)(F)F)cc5[nH]4)cc3)cc2)c1, CCOc1ccc(-c2nonc2NC(=O)c2ccc(OC(C)C)cc2)cc1OCC, COc1ccccc1NC(=O)OC(COc1ccc(N)cc1)CN1CC=C(c2ccccc2)CC1 (configuration not stated), CCCCN1C(=O)C(c2ccccc2)(c2ccccc2)N=C1N, O=C(Nc1ccc(OC2CCN(Cc3ccc(F)cc3)C2)c(Cl)c1)c1ccc(F)cc1 (configuration not stated), COc1cccc(Nc2c(C(N)=O)cnc3ccc(-c4ccc(S(C)=O)cc4)cc23)c1 (configuration not stated), CN(Cc1ccccc1)C1CCCN(c2cc(NC(=O)c3cccs3)ccn2)C1 (configuration not stated), C[C@H](Cc1ccc(S(=O)(=O)c2ccc(C[C@@H](C)NC[C@H](O)c3cccc(Cl)c3)cc2)cc1)NC[C@H](O)c1cccc(Cl)c1, O=C(Nc1ccc(-c2ccccc2)s1)N[C@H]1CCN(Cc2ccc(OCCCN3CCCCC3)cc2)C1, COc1cc(Nc2nc(N)c3cc(OC)c(OC)cc3n2)cc(OC)c1, O=c1cc(NCCCNCc2ccc(C(F)(F)F)s2)[nH]c2ccccc12, Cc1cc(NC(=O)c2sc3ccccc3c2O)no1, Nc1nccc2ccc(-c3ccsc3)cc12, COc1cc2nc(NCCC(C)C)n3nc(-c4ccccc4)nc3c2cc1OC, COc1ccc2nccc([C@@H](O)CN3CCC(NCc4cc5c(F)ccc(F)c5[nH]4)CC3)c2c1, CCCN(CC)CCOC(=O)c1ccccc1, C[C@H](Nc1nc(C(Oc2ccccc2)c2ccccc2)nc2[nH]ncc12)c1ccccc1 (some centres not stated), Cc1ccc(O)cc1C[C@@H]1C(=O)CC[C@@]2(C)[C@H]1CC[C@]2(C)O, Cc1ccc2c(NN=Cc3ccc(Cl)cc3)cc(C)nc2c1, COC(=O)c1cccc(CNCc2cccc(-c3ccc(-c4nc5ccccc5[nH]4)cc3)c2)c1, COc1cc2nc(Nc3ccc(C)cc3)nc(Nc3ccc(C)cc3)c2cc1OC, Cc1cc(NCc2ccccc2)nc2cc(O)ccc12, Cn1cccc1C(=O)C(=O)Nc1cccc(-c2ccc(-c3nc4ccc(C(F)(F)F)cc4[nH]3)cc2)c1, O=C(N[C@@H](Cc1ccccc1)[C@H](O)CNC1CCCCC1)c1cc(C2CCCC2)cc(N2CCCC2=O)c1, COc1ccc(C2=CCN(c3ccc(Cl)c(Cl)c3)C2=O)cc1OCCN1CCCCC1, CCCCCN1CCCC1CNS(=O)(=O)c1ccc(C(=O)Nc2ccc(C(F)(F)F)cc2)cc1 (configuration not stated), Cc1nc2ccccc2c(=O)n1N=Cc1ccccc1[N+](=O)[O-], Cc1cc(NN=Cc2ccccc2)c2cc(C(F)(F)F)ccc2n1, Cc1cc(Cl)c(S(=O)(=O)NC2CCCC2)cc1OCC(=O)NC1CCCCC1, O=C(Nc1ccc2c(c1)CCC2)c1cccc(N2CCN(c3ccncc3)CC2)c1, O=C(Nc1ccc(-c2cccc(-c3nc4ccc(C(F)(F)F)cc4[nH]3)c2)cc1)c1ccncc1, COc1ccc(-c2c(-c3ccc(OCc4ccccc4)cc3O)n[nH]c2C(F)(F)F)cc1, CCCCCN1CCCN(Cc2cccc(NC(=O)c3ccc(Cl)c(Cl)c3)c2)CC1, Cc1cccc(C)c1C1CCN(C2CCC(NC(=O)/C=C/c3ccccc3)CC2)CC1 (configuration not stated)

Molecular target: Protein kinase 7 (PK7), Plasmodium falciparum 3D7 (PF3D7_0213400) (UniProt Q7YTF7)
Assay: inhibition of Plasmodium PK7 catalytic activity – biochemical, TCAMS antimalarial set, Kinase-Glo luminescence (AID 1159587)
Settings: recombinant PfPK7, Kinase-Glo ATP depletion luminescence

Sequence of Protein kinase 7 (PK7), Plasmodium falciparum 3D7 (PF3D7_0213400) (Q7YTF7 1-343): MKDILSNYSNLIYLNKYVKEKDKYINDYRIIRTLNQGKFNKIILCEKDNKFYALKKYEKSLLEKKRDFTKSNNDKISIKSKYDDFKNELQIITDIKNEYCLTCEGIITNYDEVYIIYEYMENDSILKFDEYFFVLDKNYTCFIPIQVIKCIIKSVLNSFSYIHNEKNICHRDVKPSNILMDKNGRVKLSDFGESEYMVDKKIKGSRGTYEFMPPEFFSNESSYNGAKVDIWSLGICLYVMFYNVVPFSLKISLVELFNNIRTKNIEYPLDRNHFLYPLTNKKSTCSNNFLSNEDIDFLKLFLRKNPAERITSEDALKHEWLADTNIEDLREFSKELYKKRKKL

outcome, inactive:
CC1(CCCCN2CCC(Oc3ccc(F)cc3F)CC2)C(=O)Nc2ccccc21 (configuration not stated), c1cc(CNC2CCCC2)cc(-c2ccc(CNc3ccc4ncccc4c3)cc2)c1, O=S(=O)(c1cc2ccccc2s1)N(CCC(O)(C(F)(F)F)C(F)(F)F)Cc1cccc(O)c1, CCC(C)CN1CCN(c2ccc(NC(=O)c3cccs3)cc2)CC1C (configuration not stated), COc1ccc(Nc2nccc(N3CCC(NC(=O)C(C)c4ccc(Cl)cc4)C3)n2)cc1 (configuration not stated), O=C(/C=C/c1ccc(Cl)c(Cl)c1)NCCCCN1CCC(c2c[nH]c3ccccc23)CC1, N#Cc1cccc(NC(=O)Nc2ccc(-c3ccc(-c4nc5ccc(C(F)(F)F)cc5[nH]4)cc3)cc2)c1, CCOc1ccc(-c2nonc2NC(=O)c2ccc(OC(C)C)cc2)cc1OCC, COc1ccccc1NC(=O)OC(COc1ccc(N)cc1)CN1CC=C(c2ccccc2)CC1 (configuration not stated), CCCCN1C(=O)C(c2ccccc2)(c2ccccc2)N=C1N, O=C(Nc1ccc(OC2CCN(Cc3ccc(F)cc3)C2)c(Cl)c1)c1ccc(F)cc1 (configuration not stated), COc1cccc(Nc2c(C(N)=O)cnc3ccc(-c4ccc(S(C)=O)cc4)cc23)c1 (configuration not stated), CN(Cc1ccccc1)C1CCCN(c2cc(NC(=O)c3cccs3)ccn2)C1 (configuration not stated), C[C@H](Cc1ccc(S(=O)(=O)c2ccc(C[C@@H](C)NC[C@H](O)c3cccc(Cl)c3)cc2)cc1)NC[C@H](O)c1cccc(Cl)c1, O=C(Nc1ccc(-c2ccccc2)s1)N[C@H]1CCN(Cc2ccc(OCCCN3CCCCC3)cc2)C1, COc1cc(Nc2nc(N)c3cc(OC)c(OC)cc3n2)cc(OC)c1, O=c1cc(NCCCNCc2ccc(C(F)(F)F)s2)[nH]c2ccccc12, Cc1cc(NC(=O)c2sc3ccccc3c2O)no1, Nc1nccc2ccc(-c3ccsc3)cc12, COc1cc2nc(NCCC(C)C)n3nc(-c4ccccc4)nc3c2cc1OC, COc1ccc2nccc([C@@H](O)CN3CCC(NCc4cc5c(F)ccc(F)c5[nH]4)CC3)c2c1, CCCN(CC)CCOC(=O)c1ccccc1, C[C@H](Nc1nc(C(Oc2ccccc2)c2ccccc2)nc2[nH]ncc12)c1ccccc1 (some centres not stated), Cc1ccc(O)cc1C[C@@H]1C(=O)CC[C@@]2(C)[C@H]1CC[C@]2(C)O, Cc1ccc2c(NN=Cc3ccc(Cl)cc3)cc(C)nc2c1, COC(=O)c1cccc(CNCc2cccc(-c3ccc(-c4nc5ccccc5[nH]4)cc3)c2)c1, COc1cc2nc(Nc3ccc(C)cc3)nc(Nc3ccc(C)cc3)c2cc1OC, Cc1cc(NCc2ccccc2)nc2cc(O)ccc12, Cn1cccc1C(=O)C(=O)Nc1cccc(-c2ccc(-c3nc4ccc(C(F)(F)F)cc4[nH]3)cc2)c1, O=C(N[C@@H](Cc1ccccc1)[C@H](O)CNC1CCCCC1)c1cc(C2CCCC2)cc(N2CCCC2=O)c1, COc1ccc(C2=CCN(c3ccc(Cl)c(Cl)c3)C2=O)cc1OCCN1CCCCC1, CCCCCN1CCCC1CNS(=O)(=O)c1ccc(C(=O)Nc2ccc(C(F)(F)F)cc2)cc1 (configuration not stated), Cc1nc2ccccc2c(=O)n1N=Cc1ccccc1[N+](=O)[O-], Cc1cc(NN=Cc2ccccc2)c2cc(C(F)(F)F)ccc2n1, Cc1cc(Cl)c(S(=O)(=O)NC2CCCC2)cc1OCC(=O)NC1CCCCC1, O=C(Nc1ccc2c(c1)CCC2)c1cccc(N2CCN(c3ccncc3)CC2)c1, O=C(Nc1ccc(-c2cccc(-c3nc4ccc(C(F)(F)F)cc4[nH]3)c2)cc1)c1ccncc1, COc1ccc(-c2c(-c3ccc(OCc4ccccc4)cc3O)n[nH]c2C(F)(F)F)cc1, CCCCCN1CCCN(Cc2cccc(NC(=O)c3ccc(Cl)c(Cl)c3)c2)CC1, Cc1cccc(C)c1C1CCN(C2CCC(NC(=O)/C=C/c3ccccc3)CC2)CC1 (configuration not stated)
